MPTP block = permeability transition pore inhibition; isolated mouse mitochondria, Ca2+ swelling absorbance, 30 min; inhibition, % at 10 µM; 360,000 tested, 1.4% active; AID 602449;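 active means inhibition of 50% or more, scaled per plate between neutral and stimulator controls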;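 further: 0% = DMSO wells given calcium and 100% = 1 mM EGTA wells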
Mdm2 MdmX PPI = inhibitors of human Mdm2/MdmX interaction | O15151+Q00987 | SaOS-2 split-luciferase Mdm2/MdmX complementation, luminescence | inhibition, % at 8 µM | 330,000 tested, 3% active | AID 485346;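 active means inhibition of at least 50% at 8 µM in the primary screen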
Target sequence (O15151 whole entry, looked up): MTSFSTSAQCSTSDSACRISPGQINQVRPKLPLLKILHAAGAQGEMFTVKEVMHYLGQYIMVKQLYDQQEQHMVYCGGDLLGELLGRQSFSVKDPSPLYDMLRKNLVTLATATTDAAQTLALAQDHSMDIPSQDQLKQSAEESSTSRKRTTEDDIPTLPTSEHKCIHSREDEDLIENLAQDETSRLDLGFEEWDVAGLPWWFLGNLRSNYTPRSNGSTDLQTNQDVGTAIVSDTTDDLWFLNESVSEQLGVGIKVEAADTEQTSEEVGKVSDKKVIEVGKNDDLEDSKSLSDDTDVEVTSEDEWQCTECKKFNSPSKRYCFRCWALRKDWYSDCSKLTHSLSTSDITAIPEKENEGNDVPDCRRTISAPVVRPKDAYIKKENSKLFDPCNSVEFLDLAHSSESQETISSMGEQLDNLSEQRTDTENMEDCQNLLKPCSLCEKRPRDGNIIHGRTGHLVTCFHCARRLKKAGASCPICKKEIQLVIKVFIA
Target sequence (Q00987 whole entry, looked up): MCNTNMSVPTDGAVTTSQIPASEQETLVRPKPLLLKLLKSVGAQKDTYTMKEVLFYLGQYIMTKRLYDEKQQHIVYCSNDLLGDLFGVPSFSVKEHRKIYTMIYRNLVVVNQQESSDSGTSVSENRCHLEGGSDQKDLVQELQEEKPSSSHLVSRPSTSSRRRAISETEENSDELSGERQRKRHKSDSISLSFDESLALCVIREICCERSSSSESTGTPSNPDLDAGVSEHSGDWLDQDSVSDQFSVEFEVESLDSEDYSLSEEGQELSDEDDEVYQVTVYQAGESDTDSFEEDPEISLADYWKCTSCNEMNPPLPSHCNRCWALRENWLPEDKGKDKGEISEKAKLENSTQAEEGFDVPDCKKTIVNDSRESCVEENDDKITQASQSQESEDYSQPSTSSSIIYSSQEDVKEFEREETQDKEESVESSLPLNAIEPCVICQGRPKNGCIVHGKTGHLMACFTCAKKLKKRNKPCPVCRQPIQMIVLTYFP
CSC inhib = blocks cancer stem cells; cancer stem cell-like cells viability, luminescence; 300,000 tested, 1.1% active; inhibition, % at 7.5 µM; in the data active means inhibition above about 75%; inconclusive means no clear call, values can overlap the other calls; tested in HMLE shEcad cells
Calb FLC = C. albicans growth modulation with fluconazole; C. albicans CaCi-2 (fluconazole-resistant clinical isolate) + fluconazole, Alamar Blue growth, 48 h; growth inhibition, % (concentration not given with the values); 300,000 tested, 0.57% active; AID 1979;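 active means growth inhibition above about 58% in most replicates, limit read from the data, passing the limit was not always enough; inconclusive means exactly half the replicates above a set limit; inactive means most replicates below a set limit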;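 further: all wells also contain fluconazole at 8 µg/ml as a sub-toxic cotreatment; 0% = median of DMSO wells and 100% = median of geldanamycin control wells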
SKKanGAS inh = SKKanGAS growth inhibition; S. pyogenes SKKanGAS, kanamycin growth, BacTiter-Glo, 6 h; inhibition, % at 7.5 µM; 300,000 tested, 1.3% active; AID 1662;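 active means mean replicate score, as percent of positive control median, at least 50; inconclusive means mean below 50 but one replicate at or above 50; inactive means mean and every replicate below 50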;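 further: strain carries kanamycin resistance gene driven by streptokinase promoter and grows in 40 µg/ml kanamycin; loss of luminescence reflects streptokinase promoter inhibition or plain growth inhibition; 0% = median of DMSO wells and 100% = positive control at its reference dose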
Beta cell apopt = beta cell apoptosis inhibition. INS-1E cytokine-induced death, ATP luminescence, 48 h; percent of positive-control rescue, neutral wells zero. 300,000 tested, 0.8% active. protection from apoptosis, % (concentration not given with the values);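 active means Every replicate reaches about 75%, or at least half do and their mean reaches it too, limit read from the data; inconclusive means At least half of replicates reach the limit but their mean does not; inactive means Under half of replicates reach the limit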;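 further: 0% = cytokine-treated negative control wells and 100% = positive control rescue; higher means more ATP so stronger rescue from cytokine killing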
MPTP counter = membrane potential counter-screen of mitochondrial pore inhibitors; shares compounds with MPTP block; isolated mitochondria, Rhodamine 123 fluorescence; inhibition, % at 10 µM; 5,000 tested, 78% active; in the data active means inhibition above about 22%;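 further: 0% = DMSO vehicle and 100% = positive control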
MPTP swell DR = MPTP inhibition, dose response swelling confirmation; shares compounds with MPTP block; isolated mitochondria swelling, absorbance; IC50, µM; 780 tested, 58% active; AID 651561; in the data active means IC50 below about 20 µM
MPTP cs DR = active in counter-screen for permeability transition pore inhibitors. shares compounds with MPTP block. isolated mitochondria counterscreen, fluorescence read-out. IC50, µM. 780 tested, 49% active. AID 651564; in the data active means IC50 below about 80 µM
The depositor's hits bear a star; i = inactive; u = inconclusive; x = not tested or not shown. An excerpt weighted towards active compounds, which were near 5.4% of everything screened.

SMILES | MPTP block | Mdm2 MdmX PPI | CSC inhib | Calb FLC | SKKanGAS inh | Beta cell apopt | MPTP counter | others
CC(=O)c1ccc(Nc2nc3ccc(C)cc3n3cnnc23)cc1 | -1 | -4 | -14 | 13 | 3 | -9 | x
Cc1ccc(-n2c(SCC(=O)Nc3ccc4c5c(cccc35)CC4)nc(O)c(C)c2=O)cc1 | 0 | -4 | 0 | -3 | -10 | 0 | x
Fc1ccccc1NC(=S)Nc1ccc(Br)cc1 | 97* | -9 | -10 | -17 | -6 | -5 | 95*
Cc1cccc(NC(=O)C2CC(=O)N(c3ccc4c(c3)OCCO4)C2)n1 (configuration not stated) | -1 | 11 | -3 | x | x | -1 | x
Cc1nc(N2CCC(C)CC2)c2c(C)c(C(=O)Nc3ccc(C)c(F)c3)sc2n1 | 44 | 15 | x | 2 | 47 | 10 | x
COC(=O)c1sc(NC(=O)c2ccc([N+](=O)[O-])o2)c(C#N)c1C | 92* | 41 | x | 32 | 30 | 24 | 81*
COCCNC(=O)c1cc2c(-c3ccccc3F)nn(C)c2s1 | 0 | 15 | -2 | 8 | -10 | 3 | x
Fc1ccccc1NC(=S)NCCc1ccccc1 | 1 | -3 | -2 | -5 | 6 | 6 | x
O=C1c2ccccc2C(Nc2cccc(C(F)(F)F)c2)N1Cc1ccco1 (configuration not stated) | 63* | 27 | 5 | x | 14 | 9 | 33*
CCOC(=O)C1=C(CC)Nc2ccccc2N/C1=N\S(=O)(=O)c1cc(Br)ccc1Br | 66* | 44 | x | 50 | 37 | x | 82*
Cc1cc([N+](=O)[O-])ccc1NC(=O)Nc1ccccc1F | 93* | 27 | 24 | -10 | -1 | 24 | 92*
CCCCC[C@H](O)/C=C/[C@@H]1[C@@H](C/C=C\CCCC(=O)O)[C@H]2CO[C@@H]1C2 | -1 | -9 | x | x | -2 | x | x
O=C(CSc1nc2ccccc2o1)Nc1ccc(N2CCOCC2)c(Cl)c1 | 97* | -121 | 0 | 11 | 1 | 4 | 93*
Clc1ccc(/C=C/c2nc3ccccc3[nH]2)c(Cl)c1 | 86* | -56 | -18 | 55 | 43 | 45 | 79*
O=C(Nc1ccc(Cl)cc1)[C@@H]1[C@@H]2C(=O)N(c3ccc(Cl)cc3Cl)C(=O)[C@@H]2[C@H]2C=CC=NN21 | x | 0 | 9 | -12 | 9 | 0 | x
Cc1ccccc1C(=O)NCC(=O)N1CCN(c2ccccn2)CC1 | 0 | -11 | -22 | x | x | -6 | x
COc1ccc(N(C)S(=O)(=O)c2cccc(C(=O)OCC(=O)N(C)c3ccccc3)c2)cc1 | 0 | 10 | x | x | x | -1 | x
CC(C)N=c1scc(-c2cccs2)n1/N=C/c1ccc(O)c(O)c1O | 95* | -4 | 43 | x | x | 9 | 50*
CCCOc1ccc(NC(=O)CC2C(=O)N(CC)C(=S)N2CCNC(C)=O)cc1 (configuration not stated) | -1 | -46 | 8 | 6 | -3 | -4 | x
Cc1cccc(-c2nc(CSCC(=O)N3CCN(c4ccccn4)CC3)c(C)o2)c1 | 78* | 12 | 17 | -9 | -14 | -2 | 63*
Fc1ccc(NC(=S)N2CCN(c3cccc(C(F)(F)F)c3)CC2)cc1 | 101* | 11 | 6 | 0 | 0 | 8 | 75*
C/C(=N/NC(=O)C1CC1(c1ccccc1)c1ccccc1)c1ccco1 (configuration not stated) | 24 | 32 | -16 | 12 | 11 | 4 | x
CC[n+]1ccc(/C=C/c2ccc(N(C)C)cc2)c2ccccc21 | 119* | x | x | x | x | x | 68*
Clc1ccc(C(c2ccccc2Cl)C(Cl)Cl)cc1 (configuration not stated) | 61* | 35 | 98* | x | x | x | -5 | MPTP swell DR=i;MPTP cs DR=>80
CN1CCN(C(=O)/C(C#N)=C/c2ccc(OC(F)F)cc2)CC1 | 2 | x | x | x | x | x | x
SMILES | MPTP block | Mdm2 MdmX PPI | CSC inhib | Calb FLC | SKKanGAS inh | Beta cell apopt | MPTP counter | others
CC(=O)Nc1ccc(NC(=O)c2nc(S(=O)(=O)Cc3ccccc3)ncc2Cl)cc1 | -3 | 46 | 1 | -12 | 12 | -24 | x
CN(C(=O)COC(=O)CCc1nc2ccccc2c(=O)[nH]1)C1CCS(=O)(=O)C1 (configuration not stated) | 0 | -2 | x | 5 | -1 | -5 | x
NC(c1ccccc1)c1csc(NC(=O)Nc2ccc(OC(F)(F)F)cc2)n1 (configuration not stated) | 70* | x | x | x | x | x | 78*
CC(=O)c1cccc(NS(=O)(=O)c2ccc(NC(=O)N3CCCCC3)cc2)c1 | 6 | 22 | 4 | -2 | 9 | x | x
Cc1cc(C)nc(/N=C(\N)Nc2ccc(CC(=O)OC(C)C)cc2)n1 | 50* | -2 | 6 | -10 | 3 | x | 59*
c1ccc(-c2nc(SCc3nc4ccccc4[nH]3)c3oc4ccccc4c3n2)cc1 | 50* | 28 | x | x | x | 1 | 85*
O=C1C(=O)N(c2ccccn2)C(c2ccc(F)cc2)/C1=C(/O)c1ccc(Br)cc1 (configuration not stated) | 2 | -10 | 6 | 1 | 6 | x | x
CC(C)CC(=O)/C=C/n1c(=S)oc2ccccc21 | 2 | x | 29 | 43 | 3 | 65 | x
Cc1cccc2sc(N(CCCN(C)C)C(=O)c3ccc(C(=O)c4ccccc4)cc3)nc12 | 84* | 45 | 3 | -12 | 8 | 8 | -6 | MPTP swell DR=11*;MPTP cs DR=64*
CC(=O)c1ccc(N2CCN(C(=S)Nc3ccc(Cl)c(Cl)c3)CC2)cc1 | 94* | 11 | -8 | 10 | 6 | x | 77*
CC1(C)Oc2ccc3ccc(=O)oc3c2/C(=C/Nc2cccc(O)c2)C1=O | 0 | 30 | x | 1 | 16 | -4 | x
C=CCNC(=O)c1cccc(OC2CCN(CC(C)(C)C)CC2)c1 | -2 | -16 | -17 | -12 | -1 | -5 | x
Cc1cc(C)cc(OCC(=O)N2N=C(C(F)(F)F)CC2(O)C(C)(C)C)c1 (configuration not stated) | 57* | 10 | 4 | -8 | 3 | 7 | 43*
CCCCN(CCCC)CC(O)CN(c1cc([N+](=O)[O-])ccc1OC)S(=O)(=O)c1ccccc1 (configuration not stated) | 76* | 16 | -5 | 4 | 0 | 3 | -8 | MPTP swell DR=>100;MPTP cs DR=57*
CC(=O)Nc1ccccc1OCC(=O)c1cc(C)n(Cc2cccs2)c1C | 100* | -9 | 37 | 4 | 5 | 111* | 94*
O=C(CSc1nnc(Cn2nnc3ccccc32)o1)N(Cc1ccc(Cl)cc1)c1ccccc1 | 96* | 17 | 16 | -7 | 8 | 99* | 103*
S=C(NCc1ccco1)Nc1cc(Cl)c(Cl)cc1Cl | 88* | 2 | -7 | -3 | 7 | -4 | 85*
CCCCCc1nc2sc3c(c2c(=O)n1NC(=O)c1ccc([N+](=O)[O-])cc1)CC(C)(C)OC3 | 90* | 29 | x | 50 | -1 | -7 | 76*
CC1CC(C)CN(C(=O)C2CCCN(c3ncnc4c3nc3n4CCCCC3)C2)C1 (configuration not stated) | 0 | -5 | -11 | -4 | 19 | -11 | x
NS(=O)(=O)c1cc2c(cc1C(F)(F)F)NC(Cc1ccccc1)NS2(=O)=O (configuration not stated) | 0 | 14 | -13 | x | -1 | -6 | x
CCOc1ccc(NC(=O)COn2nnc3ccc(S(=O)(=O)N4CCOCC4)cc32)cc1 | -1 | 21 | -7 | u | 18 | 2 | x

Screening results as filed in PubChem BioAssay.
